Source: PubChem (several laboratories)
A selection: hits, their analogues and other compounds. The true share with any hit is near 0.69%.
MRP1 act: activators of MRP-1. H69AR cells + doxorubicin, viability rescue, CellTiter-Glo. 0.61% of 140,000 active. viability increase, % at 10 µM;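 active = viability gain under doxorubicin at or above a set limit, the compound median plus 3 SD, cut at about 4.7% in these data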;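 also: MRP-1 overexpressing cells given doxorubicin 25 µM after compound pretreatment; 18-22 h compound pretreatment then 72 h with doxorubicin before readout; 0% = doxorubicin-only wells and 100% = vehicle-treated cells without doxorubicin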
MRP reversal: reverses drug resistance mediated by MRP; H69AR cells + 2 uM doxorubicin, CellTiter-Glo, 72 h; differential viability (reversal), % at 10 µM; 0.04% of 85,000 active;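 active = viability drop by adding the cancer drug above about 55%, with treated viability meeting a 40% cutoff, limit read from the data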;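 also: viability without doxorubicin minus viability with 2 µM doxorubicin for each compound; larger differential means the compound sensitizes cells more to doxorubicin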
Phagocyt inh: macrophage phagocytosis inhibition. J774A.1 macrophage IgG-bead phagocytosis, imaging. inhibition, % at 5 µM. 0.07% of 110,000 active. AID 1029;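 active = inhibition above the mean of the plate negative controls plus 5 SD, cut at about 13% in these data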;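 also: phagocytic index as fraction of beads internalized from green versus red external bead signal; plate controls were DMSO negative control for no effect and cytochalasin-D positive control for full effect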
* = called active by the depositor.

For O=C(C1=NN[C@@H]2C(=O)N(c3ccccc3C(F)(F)F)C(=O)[C@H]12)c1ccc2ccccc2n1 the results were MRP1 act -1 and Phagocyt inh -10.
Screening Cc1cccc(NC(=O)CNC(=O)COc2ccc(-c3ccc(C#N)cc3)cc2)c1C returned MRP1 act -3 and Phagocyt inh -3.
CC(C)Nc1cc(N2CCCC2)ccc1[N+](=O)[O-] was read as MRP1 act -3 and Phagocyt inh 7.
For O=C(CC(=O)N/N=C/c1ccccc1O)NCc1cccnc1 the results were MRP1 act 5.5* and Phagocyt inh -13.
`FC(F)(F)c1nc(-c2ccncc2)ncc1-c1nnnn1-c1ccccc1` gave MRP1 act -3 and Phagocyt inh -2.
Screening Cc1ccc(C(=O)COC(=O)C2CC(=O)N(c3nc(-c4ccccc4)cs3)C2)cc1 (configuration not stated) returned MRP1 act -1 and Phagocyt inh 0.
Cc1cccc(Cc2cnc(NC(=O)CN3C(=O)/C(=C/c4ccccc4)SC3=S)s2)c1 was read as MRP1 act 5.6* and Phagocyt inh 0.
Cc1ccc(NC(=O)CN2c3cccc4cccc(c34)S2(=O)=O)cc1S(=O)(=O)N1CCOCC1 was read as MRP1 act -1 and Phagocyt inh -11.
CC(/C=C1\SC(=S)N(NC(=O)c2ccc(C)cc2)C1=O)=C\c1ccccc1 was read as MRP1 act 0.
`COc1ccc(OC)c(NC(=O)[C@@H]2CCCN2C(=O)c2cccs2)c1` gave MRP1 act -1 and Phagocyt inh 0.
Screening CCC1SC2=NC(C)=C(C(=O)OC)C(c3cccs3)N2C1=O (configuration not stated) returned MRP1 act 5.5*, MRP reversal -11 and Phagocyt inh -1.
Screening COc1ccc(NS(=O)(=O)c2cccc(NC(=O)C34CCC(CC3)C4)c2)cc1 returned MRP1 act 1 and Phagocyt inh -6.
`COC(=O)c1onc(-c2c(C)cc(C)cc2C)c1C(=O)OC` gave MRP1 act 1.
Screening O=C(NCc1ccccn1)c1cc(-c2ccc(-c3ccccc3)cc2)nc2ccccc12 returned MRP1 act 5.5* and Phagocyt inh -15.
`CN(/C(=N\S(=O)(=O)c1ccccc1)C(F)(F)F)c1ccccc1` gave MRP1 act 0.
Screening COc1ccc(NC(=O)CSc2nnc(CNC(=O)COc3ccc(Cl)cc3)o2)c(OC)c1 returned MRP1 act 4, MRP reversal 16 and Phagocyt inh 2.
For O=C(O)CCN1C(=O)CC(N2C(=O)/C(=C/c3ccc(Cl)cc3)SC2=S)C1=O (configuration not stated) the results were MRP1 act 8.0* and Phagocyt inh -9.
Screening CN(CC(=O)NCCC1=CCCCC1)S(=O)(=O)c1ccc2c(c1)c(=O)n(C)c(=O)n2C returned MRP1 act -2, MRP reversal -4 and Phagocyt inh -1.
O=C(COC(=O)CCc1ccc(S(=O)(=O)N2CCOCC2)cc1)NC1CCCCCC1 was read as MRP1 act 0 and Phagocyt inh 3.
`CCOC(=O)N1CCN(C(=O)CSc2nc3c(c(=O)n2-c2ccccc2OC)SCC3)CC1` gave MRP1 act -4 and MRP reversal 57*.
Screening Cc1nnc(NC(=O)CC(NC(=O)C(F)(F)F)c2ccccc2)s1 (configuration not stated) returned MRP1 act 4 and Phagocyt inh -3.
`COc1ccc(NS(=O)(=O)c2ccc3oc(SC4CCOC4=O)nc3c2)cc1` (configuration not stated) gave MRP1 act 7.4*, MRP reversal 11 and Phagocyt inh -1.
Screening O=C1OC(Nc2ncccn2)c2ccccc21 (configuration not stated) returned MRP1 act -1, MRP reversal 24 and Phagocyt inh -1.
Screening CCn1c(=S)[nH]c2nc3c(cc2c1=O)CCCC3 returned MRP1 act -2 and MRP reversal -7.
For CCOC(=O)c1nnc(-c2ccc(C)cc2)nc1Oc1ccccc1Cl the results were MRP1 act 0 and Phagocyt inh 0.
For CCN(c1cccc(C)c1)c1nc2ccsc2c(=O)s1 the results were MRP1 act 0, MRP reversal -7 and Phagocyt inh -2.
`O=C(CN(C(=O)Cn1nnc(-c2cccs2)n1)c1ccc2c(c1)OCCO2)NC1CCCCC1` gave MRP1 act -2, MRP reversal -10 and Phagocyt inh 0.
`N#Cc1cc([N+](=O)[O-])cnc1N(CCO)CCO` gave MRP1 act -1 and Phagocyt inh -8.
Screening Cc1nc2c(ccc3nc(NC(=O)Cc4cccc5ccccc45)sc32)s1 returned MRP1 act -3.
CCOC(=S)NC(=O)c1sc2ccccc2c1Cl was read as MRP1 act 8.5*.
Screening O=C(CC1(O)C(=O)N(Cc2ccccc2)c2ccccc21)c1ccncc1 (configuration not stated) returned MRP1 act -1, MRP reversal -14 and Phagocyt inh 1.
Screening Cc1ccc(/C=C2/SC(=S)N(CC(=O)Nc3ncc(Cc4ccc(C)cc4)s3)C2=O)cc1 returned MRP1 act -2, MRP reversal -2 and Phagocyt inh -1.
